The values below come from PubChem BioAssay (NCATS).

Inconclusive results are not listed. A call without a number means that no potency is given here. Active and inactive are the calls of the source. Unless noted, calls follow the shape of the dose curve; as a rule, active = well fitted inhibition curve with a large enough effect; inconclusive = small, poorly fitted or top-dose-only effect; inactive = no such curve, though single readings can be large or run the other way.

One test in a line: High-throughput drug toxicity screening in the BPDCN cell line Gen2.2 (AID 1224824; call rule not given here;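 also: cells exposed to compounds for 48 h before reading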). Conditions: Gen2.2 BPDCN cells; at 45.8 µM (top of the series). An outline of the steps:
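Seed 500 exponentially growing Gen2.2 cells/well; add compounds by pin tool; incubate 48 h, 37 °C, 5% CO2; add CellTiter-Glo, 15 min RT; read luminescence. % activity vs DMSO (100%) and bortezomib (0%).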
On to `COc1ccc(C(=O)N2CCCC2=O)cc1`, for which the cell viability, % of control (lower = more cytotoxic) is 46.4%. The same measure, in the same setting: then `C[C@@H]1C[C@@H]([C@H](O)CC2CC(=O)NC(=O)C2)C(=O)[C@@H](C)C1`, with 19.5%. `COC(=O)C1=CCCN(C)C1`: the cell viability, % of control (lower = more cytotoxic) came to 166%. For the molecule `O=C(O)c1nn(Cc2ccc(Cl)cc2Cl)c2ccccc12`, the cell viability, % of control (lower = more cytotoxic) was 98.4%.

The next test can be described thus: High-throughput drug toxicity screening in the BPDCN cell line Cal-1 (AID 1224825; call rule not given here). To be noted: Cal-1 BPDCN cell viability, qHTS; at 45.8 µM (top of the series). The method in brief: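 Exponentially growing Cal-1 cells, 500 per well in phenol red-free RPMI with 10% FBS, were exposed to compounds for 48 h at 37 °C, 5% CO2. Viability was read by CellTiter-Glo luminescence and normalised to DMSO (100%) and 9.2 uM bortezomib (0%).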
(In general: qHTS replaces the single test concentration by a dilution series.)
Take `COc1ccc(C(=O)N2CCCC2=O)cc1`: the viability (% of control) amounted to 41.6%.

In the case of `C[C@@H]1C[C@@H]([C@H](O)CC2CC(=O)NC(=O)C2)C(=O)[C@@H](C)C1`, the viability (% of control) came out at 10.9%. Consider `COC(=O)C1=CCCN(C)C1`, for which the viability (% of control) came out at 129%. For `O=C(O)c1nn(Cc2ccc(Cl)cc2Cl)c2ccccc12`, the viability (% of control) turned out to be 95.1%.

The nature of another test: qHTS assay for measurement of the activity of small molecule inhibitors on Zika virus induced Caspase-3 activity in human iPSC derived neural progenitor cells (hNPCs) (AID 1224857). Also: nearly all actives have a fitted effect of over 65% in size. To be noted: hNPCs ZIKV-induced caspase-3/7, Caspase-Glo luminescence, 6 h; series mostly up to 45.7 µM. The method in brief: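 Caspase-3/7 induction by a 6-hour ZIKV infection was quantified with a luminescent Caspase-Glo 3/7 reagent incubated 30 minutes at room temperature. Compounds were preincubated with hNPCs for 1 hour; inhibition was calculated against uninfected and infected control wells.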
`Cc1nnc2n1-c1sc(CCC(=O)N3CCOCC3)cc1C(c1ccccc1Cl)=NC2`: the Potency result is “inactive”. On the same count and under the same terms, then `CCCOC(=O)Cc1ccc(OCC(=O)N(CC)CC)c(OC)c1`, with “inactive”.

Take `CC[C@H](O)C(C[C@H](C)N(C)C)(c1ccccc1)c1ccccc1`: the Potency result was “inactive”. The same measure, in the same setting: with `COc1ccc(C(=O)N2CCCC2=O)cc1` the entry was “inactive”. `CC(CC(C#N)(c1ccccc1)c1ccccc1)N(C)C` (stereo not drawn): the Potency result was “inactive”.

As for `CCOC(C(=O)OCCN(C)C)(c1ccccc1)c1ccccc1`, the Potency result was “inactive”.

On to `CN1C(=O)CN=C(c2ccccc2)c2cc(Cl)ccc21`, for which the Potency entry was “inactive”. On the same count and under the same terms, then `Cc1ccc([N+](=O)[O-])[c]2c1[O][Hg]2`, with “inactive”; and `CC(C)=CCN1CC[C@@]2(C)c3cc(O)ccc3C[C@@H]1[C@@H]2C`, with “inactive”.

For the molecule `Cc1cccc(Cc2cnc[nH]2)c1C`, the Potency entry was “inactive”. As to `COc1cc(C[C@@H](C)N)c(OC)cc1Br`, the Potency result was “inactive”. On the same count and under the same terms, then `CC(=O)OC1(c2ccccc2)CCN(CCc2ccccc2)CC1`, with “inactive”; and `CC(C(O)c1ccccc1)N(C)C/C=C/c1ccccc1` (stereo not drawn), with “inactive”. Still for that read-out and setting: with `CCN1CCCC1CNC(=O)C(O)(c1ccccc1)c1ccccc1` (stereo not drawn) the entry was “inactive”; with `C[C@H]1CNCCc2ccc(Cl)cc21`, “inactive”. The same measure, in the same setting: with `C[C@@H]1C[C@@H]([C@H](O)CC2CC(=O)NC(=O)C2)C(=O)[C@@H](C)C1` the entry was “inactive”; with `CN1C2CCC(C)(C)C1CC(OC(=O)C(O)(c1cccs1)c1cccs1)C2` (stereo not drawn), “inactive”.

Regarding `CC(Cc1ccccc1)NCCCCl` (stereo not drawn), the Potency entry was “inactive”.

Take `O=C(CCl)c1ccc(Cl)cc1Cl`: the Potency entry was “inactive”. Consider `CCC(OC(C)=O)C(CC(C)NC)(c1ccccc1)c1ccccc1` (stereo not drawn), for which the Potency result was “inactive”.

As to `CC[C@H]1C[C@@H]2C[C@H]3c4[nH]c5ccc(OC)cc5c4CCN(C2)[C@@H]13`, the Potency result is “inactive”. On the same count and under the same terms, then `COC(=O)C1=CCCN(C)C1`, with “inactive”; and `O=c1[nH]c2cc(Cl)ccc2n1C1CCNCC1`, with “inactive”; and `CN(C)CCc1c[nH]c2cccc(O)c12`, with “inactive”.

On to `O=C(N[C@H]1N=C(c2ccccc2F)c2cccc3c2N(CC3)C1=O)c1cc2ccccc2[nH]1`, for which the Potency entry was “inactive”. Still for that read-out and setting: with `COc1cc(CC(C)N)c(OC)cc1Br` (stereo not drawn) the entry was “inactive”; with `CCOC(=O)c1ncn2c1CN(C)C(=O)c1c(I)cccc1-2`, “inactive”. Same read-out and setting: then `O=C(CCCCl)c1ccc(F)cc1`, with “inactive”. On the same count and under the same terms, then `CCc1ccc(C2CCNCC2)cc1`, with “inactive”; and `CCC(=O)C(CCN(C)C)(c1ccccc1)c1ccccc1`, with “inactive”; and `O=C(O)CCCCCCNC1c2ccccc2CCc2ccccc21`, with “inactive”. In the case of `c1ccc2c(c1)Sc1ccccc1N2CC1CN2CCC1CC2` (stereo not drawn), the Potency entry was “inactive”. Same read-out and setting: with `COc1ccc(OC)c(CC(C)N)c1` (stereo not drawn) the entry was “inactive”; with `Cc1nnc2n1-c1sc(CCc3ccc(CC(C)C)cc3)cc1C(c1ccccc1Cl)=NC2C` (stereo not drawn), “inactive”. Still for that read-out and setting: then `CCOC(=O)C1(c2ccccc2)CCN(CCc2ccc(N)cc2)CC1`, with “inactive”; and `CCCCC1C(=O)NC(=O)N(C2CCCCC2)C1=O` (stereo not drawn), with “inactive”; and `CN1CCC(N(Cc2ccccc2)c2ccccc2)CC1`, with “inactive”. Still for that read-out and setting: then `Cc1nc2ccccc2c(=O)n1-c1ccccc1Cl`, with “inactive”; and `CC(N)C(=O)OC(C)(C)Cc1ccc(Cl)cc1` (stereo not drawn), with “inactive”.

On to `O=C(O)c1nn(Cc2ccc(Cl)cc2Cl)c2ccccc12`, for which the Potency result is “inactive”.
